Results: PubChem BioAssay
For some of these results: Entries with a potency or affinity are not part of this list. Calls of active or inactive are those of the source.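 Rule for the calls, unless noted: active = fitted half-maximal concentration within the tested dose range, moderate curve steepness, a statistically real signal drop, and little compound fluorescence or tag-binding interference; inactive = the rest.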

Experiments:
[1] = target: Cell division control protein 42 homolog (Homo sapiens) (UniProt P60953); assay: inhibition of fluorescent GTP binding to constitutively active Cdc42 – biochemical, multiplex bead flow cytometry, Bodipy-FL-GTP, dose response (AID 1333)
Sequence of Cell division control protein 42 homolog (Homo sapiens) (P60953 whole entry, looked up): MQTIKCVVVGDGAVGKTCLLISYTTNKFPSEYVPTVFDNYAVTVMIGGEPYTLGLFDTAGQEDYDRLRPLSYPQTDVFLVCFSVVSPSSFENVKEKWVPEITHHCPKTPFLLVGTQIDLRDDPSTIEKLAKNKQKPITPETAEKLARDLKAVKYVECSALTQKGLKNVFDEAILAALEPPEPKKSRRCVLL

[2] = target: Cell division control protein 42 homolog (Homo sapiens) (UniProt P60953); assay: inhibition of fluorescent GTP binding to wildtype Cdc42 – biochemical, multiplex bead flow cytometry, Bodipy-FL-GTP, dose response (AID 1334;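 active = fitted half-maximal concentration within the tested range, moderate curve steepness, significant signal drop, and little compound fluorescence or bead-linkage interference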); settings: bead-based flow cytometry, Bodipy-FL-GTP binding to GST-Cdc42; at 100 µM (top of the series) unless noted
[3] = target: GTPase HRas (Homo sapiens) (UniProt P01112); assay: Ras wt fluorescent GTP loading blockade – biochemical, wildtype, multiplex bead flow cytometry, dose response (AID 1335;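 active = fitted half-maximal concentration within 10 nM to 100 µM, steepness 0.5 to 2, significant signal drop, low assay interference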); settings: bead-based flow cytometry, Bodipy-GTP binding to GST-Ras; at 100 µM (top of the series) unless noted
Sequence of GTPase HRas (Homo sapiens) (P01112 whole entry, looked up): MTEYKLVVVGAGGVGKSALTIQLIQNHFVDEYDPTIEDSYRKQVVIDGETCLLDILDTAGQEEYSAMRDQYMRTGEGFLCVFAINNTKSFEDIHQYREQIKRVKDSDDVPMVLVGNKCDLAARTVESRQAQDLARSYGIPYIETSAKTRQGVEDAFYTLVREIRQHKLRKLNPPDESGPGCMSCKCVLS

[4] = test system: Ras-related protein Rab-7a (dog), GTP binding; assay: blockers of fluorescent GTP binding to Rab7 – biochemical, wildtype, multiplex bead flow cytometry, dose response (AID 1336; call rule not given here)
[5] = target: Ras-related C3 botulinum toxin substrate 1 (Homo sapiens) (UniProt P63000); assay: inhibition of wildtype Rac1 nucleotide loading – biochemical, multiplex bead flow cytometry, dose response (AID 1340;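 active = dose curve with midpoint inside tested range, moderate steepness, plateau gap beyond fit error, low compound glow and bead-link interference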); settings: GST-Rac1 beads, Bodipy-FL-GTP binding; at 100 µM (top of the series) unless noted
[6] = target: GTPase HRas (Homo sapiens) (UniProt P01112); assay: blockade of GTP loading onto mutant Ras – biochemical, activated mutant, multiplex bead flow cytometry, dose response (AID 1341;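 active = dose-response curve with midpoint inside the tested range, moderate steepness, significant amplitude and little compound fluorescence or bead-attachment interference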;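 note: GST-tagged constitutively activated Ras mutant immobilized on beads and multiplexed with other GTPases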)
[7] = hit retest on RPL19A-GFP reporter strain – cell-based, S. cerevisiae, flow cytometry, cherry picks, mother/daughter gates, confirmation (AID 2270;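 active = GFP response below 50% of the DMSO control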); settings: 3 h, at 10 µM, stronger effect = lower value, 100 = same GFP as DMSO wells
[8] = yeast TOR pathway reporter LAP4-GFP change – cell-based, cherry picks, flow cytometry, mother/daughter gates, confirmation (AID 2271;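 active = GFP response above 150% of the DMSO control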;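 note: ratio of sample to DMSO plate mean so 100% equals DMSO level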); settings: S. cerevisiae LAP4-GFP strain, 3 h, at 10 µM, stronger effect = higher value, 100 means same as DMSO control
[9] = TOR pathway reporter MEP2-GFP, retest of hits – S. cerevisiae, flow cytometry GFP, cherry picks, confirmation (AID 2272;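 active = GFP response above 150% of the DMSO control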;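 note: ratio of well signal to plate DMSO mean so 100% equals DMSO level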); settings: S. cerevisiae MEP2-GFP strain, 3 h, at 10 µM, stronger effect = higher value
[10] = yeast AGP1-GFP fluorescence change, single-dose – cell-based, flow cytometry, S. cerevisiae, cherry picks, confirmation (AID 2273;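 active = GFP response above 150% of the DMSO level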;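 note: median GFP channel fluorescence over the whole cell population gate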); settings: S. cerevisiae AGP1-GFP strain, 3 h, at 10 µM
[11] = TOR pathway CIT2 reporter hit retest – S. cerevisiae, GFP fusion, cherry picks, mother/daughter gates, confirmation (AID 2274;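 active = GFP response above 150% of the DMSO level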); settings: S. cerevisiae CIT2-GFP strain, flow cytometry, 3 h, at 10 µM, stronger effect = higher value
[12] = measured here: daughter cell gate
[13] = measured here: mother cell gate
[14] = measured here: daughter cell gate response
[15] = measured here: mother cell gate response

| Compound | outcome [1] | fluorescence, percent of control (lower = inhibition) [2] | GTP binding, percent of control [3] | outcome [4] | GTP binding signal, raw median fluorescence (lower = inhibition) (MCF (arbitrary fluorescence units)) [5] | outcome [6] | GFP response vs DMSO [7] | GFP response vs DMSO [7, 12] | GFP response vs DMSO [7, 13] | GFP response relative to DMSO [8] | GFP response relative to DMSO [8, 14] | GFP response relative to DMSO [8, 15] | GFP response vs DMSO [9] | GFP response, % of DMSO [10] | GFP response, % of DMSO [11] | GFP response, % of DMSO [11, 12] | GFP response, % of DMSO [11, 13] |
| --- | --- | --- | --- | --- | --- | --- | --- | --- | --- | --- | --- | --- | --- | --- | --- | --- | --- |
| O=C(Cn1nc2ccccc2n1)N/N=C/c1cc([N+](=O)[O-])ccc1O | inactive | 23.8% | 54.9% | inactive | 109 | inactive | – | – | – | – | – | – | – | – | – | – | – |
| COc1cccc2sc(Nc3nc(-c4ccccn4)cs3)nc12 | inactive | 34.8% | 80.4% | inactive | 194 | inactive | 107% (inactive) | 99.5% | 96.6% | 254% (active) | 201% | 240% | 124% (inactive) | 104% (inactive) | 96.5% (inactive) | 99.7% | 88% |
| O=C(C#Cc1cccc([N+](=O)[O-])c1)c1ccccc1 | inactive | 31.6% | 81% | inactive | 245 | inactive | 94.1% (inactive) | 98% | 88% | 190% (active) | 167% | 178% | 133% (inactive) | 113% (inactive) | 101% (inactive) | 104% | 91% |
| COc1ccc(OC)c(C(C(=O)NCc2ccco2)N(C(=O)Cn2nnc3ccccc32)C2CC2)c1 (stereo unspecified) | inactive | 47.2% | 58% | inactive | 0 | inactive | – | – | – | – | – | – | – | – | – | – | – |
